# Measured values published in PubChem BioAssay AID1851 (National Center for Advancing Translational Sciences (NCATS), 2009).
# In all, about 16,000 compounds went through this assay and about 2,600 (16%) were called active. Inconclusive results (about 20%) are left out. The call rests on the fitted dose curve; in most records, active means well fitted curve in the direction sought with a large enough effect; inconclusive means small, poorly fitted or top-dose-only effect, or effect the other way; inactive means no such curve, though single readings can be large or run the other way. These entries were drawn from the full list. More than one record can exist for a structure, and the calls need not agree.
# Biological target: Cytochrome P450 2D6 (Homo sapiens) (UniProt P10635)
# Sequence (P10635 whole entry, looked up): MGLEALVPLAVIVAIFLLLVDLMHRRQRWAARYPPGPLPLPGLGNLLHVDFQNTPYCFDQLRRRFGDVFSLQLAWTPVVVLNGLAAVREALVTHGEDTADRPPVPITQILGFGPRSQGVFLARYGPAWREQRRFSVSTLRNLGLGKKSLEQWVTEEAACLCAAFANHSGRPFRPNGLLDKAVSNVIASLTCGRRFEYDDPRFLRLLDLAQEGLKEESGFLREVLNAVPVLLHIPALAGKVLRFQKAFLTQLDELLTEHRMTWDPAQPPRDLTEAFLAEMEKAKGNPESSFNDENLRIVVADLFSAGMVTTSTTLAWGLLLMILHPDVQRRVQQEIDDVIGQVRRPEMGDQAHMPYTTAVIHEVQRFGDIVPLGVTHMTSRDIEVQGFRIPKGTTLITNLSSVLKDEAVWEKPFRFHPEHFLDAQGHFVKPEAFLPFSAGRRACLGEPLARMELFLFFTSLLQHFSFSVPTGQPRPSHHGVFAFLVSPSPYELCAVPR
# Assay: Cytochrome panel assay with activity outcomes
# Conditions: recombinant CYP, pro-luciferin dealkylation, luminescence, p450-cyp2d6; series mostly up to 57.1 µM; activity, negative = inhibition: at the top concentration
# On the % scale 0 is the no-effect control and ±100 the full control effect.
SMILES,"activity, negative = inhibition",AC50
Cc1cnc(CNc2ncncc2-c2ccccc2C(F)(F)F)cn1,-18.3% (inactive),
CCCCCn1c(CN2CCCCC2C)nc2c1c(=O)n(C)c(=O)n2C (configuration not stated),,14.1 µM (active)
Nc1[nH]c(=S)[nH]c(=O)c1N=Nc1c(Br)cc(S(N)(=O)=O)cc1Br,7.23% [at 11.4 µM] (inactive),
OC[C@@H]1O[C@@H](N2CCN([C@@H]3O[C@@H](CO)[C@@H](O)[C@H](O)[C@H]3O)CC2)[C@@H](O)[C@H](O)[C@H]1O,-3.98% [at 11.4 µM] (inactive),
Cc1cc(Cc2cc(C)cc(C(C)(C)C)c2O)c(O)c(Cc2cc(C)cc(C(C)(C)C)c2O)c1,-2.96% [at 11.4 µM] (inactive),
C[C@H](C(=O)c1ccccc1)[C@@H](c1ccccc1)N1CCOCC1,-5.64% [at 11.4 µM] (inactive),
Cc1cccc(C)c1OC[C@@H](N)C(C)C,,15.8 µM (active)
CCN1C(=O)C(CC(=O)Nc2ccc(Br)cc2)N(CCCc2ccccc2)C1=S (configuration not stated),,10 µM (active)
CCOC(=O)c1cn(-c2nc(-c3ccc(Cl)cc3)cs2)c2c(F)c(N3CC(C)OC(C)C3)c(F)cc2c1=O (configuration not stated),-6.02% (inactive),
CC(C)Cn1c(=O)n(C)c(=O)c2[nH]cnc21,-4.45% (inactive),
CC1(C)OC(=O)NC1=O,-0.739% [at 25.6 µM] (inactive),
CC(C)NC(=O)N1CCC2(CC1)CCN(C(=O)c1cccc(F)c1)CC2,4.28% (inactive),
O=C(/C=C/c1ccc(Cl)cc1)NCCSc1ccccc1,-28.5% (inactive),
CC12CCC(C(=O)Nc3ncc([N+](=O)[O-])s3)(OC1=O)C2(C)C (configuration not stated),4.91% (inactive),
CC(/C=N\NC(=O)Cn1c(C)nc2ccccc21)=C\c1ccccc1,2.75% (inactive),
COc1ccc(-n2c(=O)c(-c3cc(F)cc(F)c3)nc3cncnc32)cc1,4.13% (inactive),
CCOC(=O)C(NC(=O)CC)(Nc1sc2c(c1C(=O)OC)CCN(C)C2)C(F)(F)F (configuration not stated),-1.69% (inactive),
O=c1c(-c2ccccc2)nc2cnc(N3CCNCC3)nc2n1C1CC1,-8.52% (inactive),
Cc1ccc(-c2nnc(N(C)C(=O)c3cccnc3)s2)cc1,-8.87% (inactive),
O=C1CC(=O)C(n2cncn2)C(c2cccc(Cl)c2)C1 (configuration not stated),-36.4% (inactive),
CC1CCC(C(=O)NC(C(=O)N2CCC(N3CCCCC3)CC2)C(C)C)CC1 (configuration not stated),-5.87% (inactive),
COc1ccc(NC(=O)c2ccc(C(=O)c3cc(OC)ccc3OC)cc2)cc1,-5.54% (inactive),
CC(C)(C)c1onc(OCP(=O)(O)O)c1C[C@@H](N)C(=O)O,-0.906% (inactive),
NC1=NC(=O)/C(=C/c2cccs2)S1,20.3% (inactive),
CN(C)c1ccc(-c2noc(C3CCN(S(=O)(=O)c4cccc(C(=O)O)c4)CC3)n2)cc1,,inactive
CC(=O)OC[C@@H]1O[C@H](CCO/N=C(\C)CCC(=O)OC[C@@H]2O[C@H](C#Cc3ccccc3)C=C[C@@H]2Oc2ccc(C)cc2)C=C[C@@H]1OC(C)=O,15.9% [at 11.4 µM] (inactive),

SMILES,"activity, negative = inhibition",AC50
CN(Cc1cc2ccccc2[nH]c1=O)S(C)(=O)=O,-11.9% (inactive),
C=C1CCO[C@@]2([C@H](O)[C@@](C)(O)CO)NC(=O)[C@]1(O)NC2=O,9.37% [at 11.4 µM] (inactive),
Cc1ccc(OC[C@H](O)[C@H](C)NC(C)C)c2c1CCC2,,15.8 µM (active) and inactive
COc1cc(-c2ccc(=O)[nH]n2)ccc1OC(F)F,4.03% (inactive),
COc1ccc(NCc2nnc(SCc3ccccc3)n2-c2ccc(OC)cc2)cc1,-28.7% (inactive),
CC(=O)NN1C(=O)/C(=C\c2ccc(C)cc2)SC1=S,4.14% (inactive),
Cc1ccc(S(=O)(=O)NC(=O)OC23COCN2COC3)cc1,18.1% [at 11.4 µM] (inactive),
CCC(=O)NC(=S)Nc1ccc(S(=O)(=O)NC(C)=O)cc1,,inactive
Fc1ccc(-c2[nH]ncc2-c2nnnn2-c2ccccc2)c(F)c1,15.9% (inactive),
COc1ccccc1-c1cncnc1NCc1ccccc1,,15.8 µM (active)
CC(Cc1ccccc1)NC(=O)CSc1nc2nc3c(cc2c(=O)n1-c1ccccc1)COC(C)(C)C3 (configuration not stated),-28.9% (inactive),
COc1ccc(C2N(c3ccccn3)C(=O)C3CCCN32)c(OC)c1 (configuration not stated),4% (inactive),
CC(=O)c1cc(C#N)c(Oc2cccc(C(F)(F)F)c2)nc1C,-61.5% (inactive),
Cc1cccc([C@@H]2CN(C)CCc3c2cc(O)c(O)c3Cl)c1,-0.0741% (inactive),
COc1cc(/C=C\c2ccc(OC)cc2OC)cc(OC)c1,4.63% (inactive),
CC(C)On1c(SC(C)C)nc2ccccc2c1=O,5.46% (inactive),
CCC(=O)OCc1c(C(F)(F)F)nn(C)c1Sc1ccc(F)cc1,-17.1% (inactive),
O=C(O)c1ccccc1OP(=O)(O)O,5.46% [at 25.6 µM] (inactive),
COc1ccc(-c2nn(-c3ccccc3)cc2/C=N/NC(=O)c2ccc(Br)o2)cc1,0.403% (inactive),
CCOC(=O)CN1N=C(/C=C/c2ccc(C)cc2)CCC1=O,-3.19% (inactive),
Cc1cc([N+](=O)[O-])c(C)c(Br)c1C,-1.18% [at 11.4 µM] (inactive),
COc1cc(/C=C/C(=O)Nc2ccccc2C(F)(F)F)cc(OC)c1OC,4.2% (inactive),
COc1ccc(/C=C/C(=O)Nc2cc(C(F)(F)F)ccc2Cl)cc1,,2.82 µM (active)
Cn1c(=O)c2cc(S(=O)(=O)NCCC(=O)Nc3ccc(Cl)cc3)ccc2n(C)c1=O,-13.9% (inactive),
C=CCn1c(=O)c2c(nc(-c3ccc(S(=O)(=O)O)cc3)n2C)n(C)c1=O,7.35% (inactive),
CCNC(=S)NNC(=O)c1cccc(Br)c1,1.21% (inactive),

SMILES,"activity, negative = inhibition",AC50
CC[C@H](C)N(C)C(=O)c1cc2ccccc2c(-c2ccccc2Cl)n1,8.23% (inactive),
COc1ccc(C)cc1NC(=O)c1cc2cc3ccc(C)cc3nc2o1,7.98% (inactive),
CO[C@@H]1COC(=O)C/C=C\[C@@H](C)COC(=O)[C@H](COCc2ccccc2)NC(=O)C/C=C\[C@H]1C,10.2% [at 11.4 µM] (inactive),
O=C(Cc1ccccc1)NCCSCc1ccc(Cl)cc1,,3.16 µM (active)
O=C(CC(=O)NN=C1CCCC1)NCCc1ccccc1,12.2% (inactive),
O=C(Nc1ccccc1)/C(=C\c1ccncc1)NC(=O)c1ccccc1,-8.98% (inactive),
OCCN(CCO)c1ncnc2nc[nH]c12,-3.25% [at 11.4 µM] (inactive),
COCCn1c(=O)c(-c2cccc(C#N)c2)nc2cnc(Oc3ccccc3)nc21,-3.81% (inactive),
COc1ccc(NC(=O)N2CC[C@@]3(CCCN(C(=O)c4cc(C(F)(F)F)cc(C(F)(F)F)c4)C3)C2)cc1,7.53% (inactive),
O=C(O)[C@@H]1[C@@H]2C[C@@H]3[C@@H](OC(=O)[C@@H]31)[C@H]2Br,0.593% [at 11.4 µM] (inactive),
COc1ccc2[nH]cc(CCNc3ncncc3-c3ccccc3C)c2c1,,1.26 µM (active)
Clc1ccccc1-c1ccc2ncnc(NCc3cccnc3)c2c1,,6.31 µM (active)
CCCCC#Cc1nc(N)c2ncn([C@@H]3O[C@@H](C(=O)NCC)[C@H](O)[C@@H]3O)c2n1,11% (inactive),
CC1(C)C(=O)N(CCN2CCC(C(=O)c3ccc(F)cc3)CC2)c2ccccc21,,1.26 µM (active)
Cc1ccccc1/C=C\C1=NCCN1,,25.1 µM (active)
CCn1c(SCC(=O)OC)nnc1C1CCCCC1,-1.44% (inactive),
CCOCCCn1cnc2c(c1=O)c1nc3ccccc3nc1n2-c1ccccc1,-6.76% (inactive),
COc1ccc(CNc2ncnc3ccc(-c4ccccc4CN(C)C)cc23)c(OC)c1,,1.26 µM (active)
COC(=O)[C@@]1(Cc2ccccc2)[C@H]2c3cc(C(=O)N4CCCC4)[nH]c3C[C@H]2CN1C(=O)c1ccccc1,-16.7% (inactive),
COc1cccc(C2=NOC(C(=O)NCCN3CCOCC3)C2)c1 (configuration not stated),-13.5% (inactive),
CCCCOC(=O)CSCC(=O)Nc1cc(C)on1,14.5% (inactive),
O=C(/C=C\c1ccc2c(c1)OCO2)c1ccc(F)cc1,,2 µM (active)
CCOC(=O)N/N=C1/C[C@@H](O)[C@@H](O)[C@@H]2[C@@H]3C(=O)N(C(C)(C)C)C(=O)[C@H]3CC[C@@H]12,-10.6% [at 11.4 µM] (inactive),
Cc1ccc(C(=O)NC(=S)NCC(=O)c2ccccc2)cc1,-0.0035% (inactive),
Cc1cc(C)c(NC(=O)NC(=O)c2ccc(F)cc2)c(C)n1,5.27% (inactive),
COc1ccccc1NC(=O)Cn1nnc(-c2ccccc2NC(=O)c2cc3ccccc3oc2=O)n1,-3.14% (inactive),

SMILES,"activity, negative = inhibition",AC50
CCc1nc(SCC(=O)NCCc2ccccc2)c2oc3ccccc3c2n1,-12.7% (inactive),
C=CC(C)(C)c1[nH]c2ccccc2c1C1=C(O)C(=O)C(c2c[nH]c3c(CC=C(C)C)cccc23)=C(O)C1=O,,0.00631 µM (active)
O=C(Nc1ccccc1)N1CC2(CCN(C(=O)c3cnccn3)CC2)C1,-6.12% (inactive),
O=c1[nH][nH]cc1C=Nc1ccccc1O,-5.68% (inactive),
COc1ccc(CC(=O)O/N=C(\N)Cc2ccc(OC)cc2)cc1,3% (inactive),
COc1cccc(-c2cc(NCCc3c[nH]c4ccc(OC)cc34)ncn2)c1,,15.8 µM (active)
Cc1cccc(OC(=O)CN2C(=O)C3C4CCC(C4)C3C2=O)c1C (configuration not stated),7.11% (inactive),
O=C(O)Cc1sc(-c2ccc(Cl)cc2)nc1-c1ccccc1,16% (inactive),
C[C@@H](NCc1cc(Br)cc2[nH]c(=O)c(=O)[nH]c12)P(=O)(O)O,,inactive
COc1ccc(C(=O)N2CCC3(CCN(Cc4cc(C(F)(F)F)cc(C(F)(F)F)c4)CC3)CC2)cc1,5.59% (inactive),
COc1ccc(NC(=O)N2CC3(CCN(C(=O)c4ccco4)CC3)C2)cc1,1.51% (inactive),
CC(C)NC(=O)N1CCC2(CC1)CCN(S(C)(=O)=O)CC2,,15.8 µM (active)
COc1ccccc1Cn1nnc2c(=O)[nH]c(C3CCN(C(=O)c4ccc(C)cc4)CC3)nc21,-27.8% (inactive),
COc1cc(C2C(C#N)=C(N)N(Nc3ccccc3)C3=C2C(=O)CC(C)(C)C3)ccc1OCc1cccc(F)c1 (configuration not stated),-10.8% (inactive),
CCOc1ccc(-c2nn(-c3ccccc3)cc2/C=C(\C#N)S(=O)(=O)c2ccccc2)cc1C,6.66% (inactive),
O=C(O)/C=C1\NC(=O)c2ccccc21,18.6% (inactive),
Cc1cc(C)c(S(C)(=O)=O)c(Oc2ccc(F)cc2)n1,-5.79% (inactive),
Cc1ccc(S(=O)(=O)N/N=C/c2cccn2-c2ccc(Cl)cc2)cc1,3.13% (inactive),
Cc1ccc2nc(SCC(=O)c3ccc4c(c3)OCO4)[nH]c2c1,,4.47 µM (active)
CCOC(=O)c1ccc(NC(=O)CC2NCCNC2=O)cc1 (configuration not stated),20.7% (inactive),
C[C@H](NC(=O)/C(C#N)=C/c1ccc(O)c(O)c1)c1ccccc1,-20.2% (inactive),
c1cc(NNc2cccc(-c3nn[nH]n3)c2)cc(-c2nn[nH]n2)c1,16.4% [at 11.4 µM] (inactive),
O=C(COC(=O)c1cccnc1)c1ccc(Cl)c(Cl)c1,,2.51 µM (active)
Cc1cccc(NC(=O)CSc2nnnn2C)n1,-12.5% (inactive),
